Screen size: about 13,000 compounds; about 3,200 (25%) showed an effect of 50% or more. The list shows a part of the results.
test system: P. falciparum stage V gametocytes; parameters: BacTiter-Glo ATP luminescence viability of purified stage V gametocytes in 384-well plates, per cent inhibition versus DMSO; settings: 48 h, 5 µM; inhibitor

SMILES | % Inhibition
COc1ccccc1NC(=O)Nc1cccc(-c2ccc(-c3nc4ccc(C(F)(F)F)cc4[nH]3)cc2)c1 [TCMDC-133203] | -14.42%
Fc1ccc2nc(-c3cccc(-c4ccc(CNCc5ccccc5)cc4)c3)[nH]c2c1 [TCMDC-132702] | -56.98%
N=C(N=C(NCCCCCCNC(=NC(=N)Nc1ccc(Cl)cc1)N1CCCCC1)N1CCCCC1)Nc1ccc(Cl)cc1 [TCMDC-131811] | 119.8%
COc1ccc(Cl)cc1N1CCN(CCCNC(=O)c2ccc(-c3nc4cc(Cl)c(Cl)cc4[nH]3)c(C)c2)CC1 [TCMDC-140082] | -14.21%
CS(=O)(=O)c1ccc(-c2cncc(Nc3cccc([N+](=O)[O-])c3)c2)cc1 [TCMDC-136669] | 44.65%
COc1ccccc1CCNc1nc(C)cc(N[C@@H](Cc2ccccc2)C(=O)NCCCOC(C)C)n1 [TCMDC-134861] | 55.12%
O=C(/C=C/c1ccc(Cl)c(Cl)c1)NCCCCCN1CCC(NC(=O)NC2CCCCCC2)CC1 [TCMDC-135698] | -24.64%
O=C(Nc1ccc(Br)cc1)c1cc(Br)ccc1NS(=O)(=O)c1cc(C(F)(F)F)cc(C(F)(F)F)c1 [TCMDC-139753] | -9.383%
CCOC(=O)N1CCN(CCCNc2c3ccc(Cl)cc3nc3ccc(OC)cc23)CC1 [TCMDC-137480] | 40.55%
CCCC(C)Nc1nc(C)cc(N[C@@H](CC(C)C)C(=O)NCc2cccc(F)c2)n1 (some centres unmarked) [TCMDC-134768] | -55.2%
CN(CCCNC(=S)NC12CC3CC(CC(C3)C1)C2)CCCNc1ccnc2cc(Cl)ccc12 [TCMDC-137885] | 114.9%
O=C(/C=C/c1ccc(Cl)c(Cl)c1)NCCCCCN1CCC(NC(=S)Nc2ccc(Cl)cc2Cl)CC1 [TCMDC-135902] | 24.59%
CC1(C)N=C(N)N=C(N)N1OCCc1ccc2ccccc2c1 [TCMDC-131755] | -0.2663%
Nc1nc(N)c2cc(NS(=O)(=O)c3ccc(-c4ccccc4)cc3)ccc2n1 [TCMDC-135430] | 5.991%
Cc1cc(Nc2ccc(Cl)cc2)n2nc(C(F)(F)F)nc2n1 [TCMDC-123826] | -17.3%
CSc1c(CNCCCNc2cc(=O)c3ccccc3[nH]2)[nH]c2ccccc12 [TCMDC-140648] | -17.76%
Cc1nc(N)nc(N)c1OCCCOc1cccc(Cl)c1Cl [TCMDC-131369] | -7.285%
COc1cc2nc(NCCc3ccccc3)nc(NC(C)c3ccccc3)c2cc1OC (stereo not drawn) [TCMDC-135384] | 51.56%
CCNc1cc(C(=O)N[C@@H](Cc2ccccc2)[C@H](O)CNC2CCCC2)cc(N2CCCC2=O)c1 [TCMDC-138844] | 16.89%
COc1ccc(CN2CCCC(N3CC4(OC3=O)c3ccccc3-c3ccccc34)C2)c(O)c1 (centres unmarked) [TCMDC-136068] | 22.8%
Cc1[nH]c(C)c(-c2ccc(Oc3ccc(O)cc3)cc2)c(=O)c1Cl [TCMDC-136135] | -17.77%
Cc1noc(-c2ccc3c(c2)CCN(CCC2CCC(NC(=O)/C=C/c4ccc(F)cc4)CC2)CC3)n1 (centres unmarked) [TCMDC-139865] | -60.69%
COc1ccc(Cl)cc1N1CCN(CCCNC(=O)c2ccc(-c3nc4cc5ccccc5cc4[nH]3)c(F)c2)CC1 [TCMDC-140099] | 14.17%
Cc1cc(O)cc2c(C3CCN(CC4CCC(NC(=O)/C=C/c5ccccc5Cl)CC4)CC3)c[nH]c12 (centres unmarked) [TCMDC-139924] | -46.01%

SMILES | % Inhibition
Cc1cccc2nc(-c3cccc(-c4ccc(CN5CCC(C(N)=O)CC5)cc4)c3)[nH]c12.O=C(O)C(F)(F)F [TCMDC-132697] | 21.78%
Cc1cc(NCc2ccccc2)nc(NCc2ccccc2)n1 [TCMDC-123662] | 26.39%
CN(C)CC(=O)Nc1ccc(-c2ccc3ccnc(N)c3c2)cc1 [TCMDC-133427] | 67.97%
CC(C)CNC(=O)CN1C(=O)C(c2ccccc2)(c2ccccc2)N=C1N [TCMDC-137006] | -9.905%
COc1cccc(NC(=O)Nc2ccc(-c3oc(C(=O)NCC(c4ccccc4)N(C)C)cc3-c3ccncc3)cc2)c1 (centres unmarked) [TCMDC-135783] | -10.27%
CN1CCC(C(=O)Nc2cccc(-c3cccc(-c4nc5ccc(F)cc5[nH]4)c3)c2)CC1 [TCMDC-132181] | 91.35%
CCC(C)CN1CCC(N(C)c2cc(NC(=O)c3ccc(F)cc3)ccn2)CC1 (centres unmarked) [TCMDC-134951] | 19.56%
Cc1cccc2[nH]c(-c3cccc(-c4cccc(NC(=O)CN5CCN(C)CC5)c4)c3)nc12 [TCMDC-136982] | 18.86%
CC[C@H]1CN2CC[C@H]1C[C@H]2[C@H](O)c1cc(-c2cccc(F)c2)nc2ccc(OC)cc12 [TCMDC-141194] | 63.72%
COc1cc(-c2nc3ccc(N4CCN(C)CC4)cc3[nH]2)cc(OC)c1OC [TCMDC-124585] | -16.2%
CC(C)CCNC(=O)c1cc(C(=O)c2cc(F)ccc2O)cn(CCC(C)C)c1=O [TCMDC-124499] | 0.8137%
Cc1cc(NC(=O)NCCN2CCC(NS(=O)(=O)c3ccc(C(F)(F)F)cc3)C2)c2ccccc2n1 (stereo not drawn) [TCMDC-136140] | 44.51%
CCCCCOc1ccc(C(O)C(CCC(CN2CCCCCC2)C(O)c2ccc(OCCCCC)cc2)CN2CCCCCC2)cc1 (centres unmarked) [TCMDC-124174] | 105.7%
S=C(NCCN1CCOCC1)Nc1ccccc1 [TCMDC-123845] | -18.32%
FC(F)(F)c1cccc(CCNc2nccc(NCc3ccccc3Cl)n2)c1 [TCMDC-135109] | 78.4%
COc1ccccc1Cc1nc2ccccc2nc1SCC(=O)Nc1cccc(C(F)(F)F)c1 [TCMDC-123879] | 0.3581%
CCOc1ccc(OCC)c(N2CCN(CCCCNC(=O)c3ccc(NC(=O)c4ccc(Cl)cc4)cc3)CC2)c1 [TCMDC-138224] | -9.659%
Cc1cc(=O)c2cc(Oc3ccc(OC(F)(F)F)cc3)ccc2[nH]1 [TCMDC-138906] | 0.2157%
CC(C)CCN1CCC(Oc2ccc(NC(=O)c3ccsc3)cc2Cl)CC1 [TCMDC-133973] | 36.47%
Cc1nc(-c2cccc(Nc3nccc(NCC(O)c4cccc(F)c4)n3)c2)cs1 (centres unmarked) [TCMDC-136571] | -23.01%
COc1ccc(Cl)cc1N1CCN(CCCNC(=O)c2ccc(-c3nc4c(C)cccc4[nH]3)s2)CC1 [TCMDC-140050] | -10.33%
O=C(NCCCCN1CC=C(c2ccc3c(c2OCC2CC2)CCCC3)CC1)c1ccc(-c2ccc(C(F)(F)F)cc2)cc1 [TCMDC-138758] | -36.04%
CN(CCCCCNC(=O)/C=C/c1ccc(Cl)c(Cl)c1)CCc1c[nH]c2ccccc12 [TCMDC-139327] | -26.77%
COc1cc(C=C(C2=NC(=O)CS2)c2nc3cccnc3n2C)ccc1O [TCMDC-135917] | -7.7%

SMILES | % Inhibition
CC(C)(CNC(=O)/C=C/c1ccc(Cl)c(Cl)c1)CNc1cc(=O)c2ccccc2[nH]1 [TCMDC-139404] | -42.09%
COc1ccccc1Cn1ccnc1SCC(=O)Nc1cc(C(F)(F)F)ccc1Cl [TCMDC-124736] | -16.43%
O=C(NC1CCCCN(Cc2ccccc2O)C1)c1cc(F)cc(F)c1 (stereo not drawn) [TCMDC-141742] | 24.3%
O=S(=O)(Nc1cccc(CCN2CCC(N3CCCCC3)CC2)c1)c1ccc2c(c1)OCCO2 [TCMDC-134067] | 55.86%
COc1nc2c(CCN3CC[C@H](NCc4cc(C#N)c5c(c4)OCCO5)[C@H](O)C3)ccnc2cc1F [TCMDC-135968] | 5.29%
Cc1ccc(Cn2ncc(N3CCCNCC3)c(Cl)c2=O)cc1NC(=O)Nc1ccc(-c2ccccc2)cc1 [TCMDC-141924] | 99.19%
COc1ccc2ncc(C)c(CCN3CCC(NCc4ccc5c(n4)NC(=O)CS5)CC3)c2c1 [TCMDC-134648] | 44.1%
Cc1cc2c(NC(=O)NC3CCN(CCc4cccc(Cl)c4)CC3)cccc2cn1 [TCMDC-141801] | 1.957%
COc1ccc(CNCc2cccc(-c3cccc(-c4nc5cccc(C)c5[nH]4)c3)c2)cc1.O=C(O)C(F)(F)F [TCMDC-132732] | -64.2%
Cc1ccc(C2(C)CN(CCCOc3cccc(-c4ccc(C(=O)NC(C)C)cc4)c3)CCO2)cc1 (stereo not drawn) [TCMDC-134386] | 27.16%
CCC(C)NCc1c(O)ccc2c(CNC(C)CC)c(O)ccc12 (centres unmarked) [TCMDC-137585] | -26.38%
COc1ccc(CNC2CCN(C)CC2)cc1-c1ccc(S(=O)(=O)NCCN2CCCC2)s1 [TCMDC-132259] | 103.7%
Cc1ccc(NC(=O)C(C)Sc2n[nH]c(-c3ccccc3Br)n2)cc1 (stereo not drawn) [TCMDC-125166] | 75.62%
Fc1ccc2ncc(Cl)c(CCN3CCC(NCc4cc5c(cn4)OCCO5)CC3)c2c1 [TCMDC-133446] | 74.26%
O=C(Cc1ccc(NC(=O)c2ccc(O)c(-c3ccc(Cl)c(Cl)c3)c2)cc1)NCCN1CCCCC1 [TCMDC-140861] | -19.27%
Oc1ccccc1CN(CCCN(Cc1ccccn1)Cc1ccccc1O)Cc1ccccn1 [TCMDC-138469] | 77.52%
COc1c(C2CCN(CCCCNC(=O)c3cccc(-c4ccc(C(F)(F)F)cc4)c3)CC2)ccc2c1CCCC2 [TCMDC-138701] | 48.96%
COc1ccc2nc3cc(Cl)ccc3c(NCCCCN3CCNCC3)c2c1 [TCMDC-137578] | 99.69%
CS(=O)(=O)Cc1ccc(Nc2nccc(-c3c(-c4cccc(NC(=O)c5c(F)cccc5F)c4)nn4ncccc34)n2)cc1 [TCMDC-135681] | 52.9%
CN(C)CCOc1ccc(-n2c(-c3nonc3N)nc3cncc(-c4ccc(F)cc4)c32)cc1 [TCMDC-134178] | -7.095%
NC(=O)c1cccc(Nc2nccc(Nc3ccc(Oc4cccc5ccccc45)cc3)n2)c1 [TCMDC-138599] | -18.47%
O=C(NCc1cccc(C(F)(F)F)c1)[C@@H]1CCCN1C(=O)c1ccc(O)c(-c2ccc(Cl)c(Cl)c2)c1 [TCMDC-140832] | 33.81%
CCNc1cc(C(=O)N[C@@H](Cc2cccc(F)c2)[C@H](O)CNC(C)CCCC(C)C)cc(N2CCCCS2(=O)=O)c1 (some centres unmarked) [TCMDC-135307] | 42.64%

From publication PMC4552634, “A New Set of Chemical Starting Points with Plasmodium falciparum Transmission-Blocking Potential for Antimalarial Drug Discovery” (PLoS ONE, 2015)
